Data: PubChem BioAssay AID1159580 (chemical genetic matrix, 2015)
Hit rate of the full screen: of about 5,500 compounds, about 2,000 (36%) were called active. Roughly 18% stayed inconclusive and do not appear here. Rule as the data show it: active = normalized growth mostly below about 0.91 (no sharp cut-off); inconclusive = no clear call, values can overlap the other calls; inactive = mostly above about 0.92. Some of the results follow.

Test: chemical genetic growth profiling, strain panel (AID 1159580);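 also: tested at 20 µM; growth read once vehicle control cultures reached saturation at 30 °C; 1 = growth at the plate median or of vehicle wells; lower values mean less growth of the strain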
Details: growth OD
[1] = S. cerevisiae deletion strains, locus YAL013W, strain DEP1, stronger effect = lower value
[2] = S. cerevisiae deletion strains, locus YCL061C, strain MRC1, stronger effect = lower value
[3] = S. cerevisiae deletion strains, locus YDR150W, strain NUM1, stronger effect = lower value
[4] = S. cerevisiae deletion strains, locus YGR229C, strain SMI1, stronger effect = lower value
[5] = S. cerevisiae deletion strains, locus YHR030C, strain SLT2, stronger effect = lower value
[6] = S. cerevisiae deletion strains, locus YHR079C, strain IRE1, stronger effect = lower value
[7] = S. cerevisiae deletion strains, locus YJL095W, strain BCK1, stronger effect = lower value
[8] = S. cerevisiae deletion strains, locus YJL187C, strain SWE1, stronger effect = lower value
[9] = S. cerevisiae deletion strains, locus YJR066W, strain TOR1, stronger effect = lower value
[10] = S. cerevisiae deletion strains, locus YJR075W, strain HOC1, stronger effect = lower value
[11] = S. cerevisiae deletion strains, locus YLR113W, strain HOG1, stronger effect = lower value
[12] = S. cerevisiae deletion strains, locus YMR307W, strain GAS1, stronger effect = lower value
[13] = S. cerevisiae deletion strains, locus YNL128W, strain TEP1, stronger effect = lower value
[14] = S. cerevisiae deletion strains, locus YNL183C, strain NPR1, stronger effect = lower value
[15] = S. cerevisiae deletion strains, locus YOR231W, strain MKK1, stronger effect = lower value
[16] = S. cerevisiae deletion strains, locus YPL055C, strain LGE1, stronger effect = lower value
[17] = S. cerevisiae deletion strains, locus YPL241C, strain CIN2, stronger effect = lower value
[18] = S. cerevisiae deletion strains, locus YPL256C, strain CLN2, stronger effect = lower value

Measured: normalized growth

CCCCS(=N)(=O)CCC(N)C(=O)O (configuration not stated)
inactive: [1] 0.993 | S. cerevisiae deletion strains, locus YAL021C, strain ccr4, stronger effect = lower value 0.983 | S. cerevisiae deletion strains, locus YAL026C, strain drs2, stronger effect = lower value 1 | S. cerevisiae deletion strains, locus YAL030W, strain snc1, stronger effect = lower value 0.997 | S. cerevisiae deletion strains, locus YAL040C, strain CLN3, stronger effect = lower value 0.993 | S. cerevisiae deletion strains, locus YBL061C, strain skt5, stronger effect = lower value 0.999 | S. cerevisiae deletion strains, locus YBR009C, strain hhf1, stronger effect = lower value 1.02 | S. cerevisiae deletion strains, locus YBR023C, strain chs3, stronger effect = lower value 0.997 | S. cerevisiae deletion strains, locus YBR171W, strain sec66, stronger effect = lower value 0.999 | S. cerevisiae deletion strains, locus YBR231C, strain swc5, stronger effect = lower value 0.998 | S. cerevisiae deletion strains, locus YBR279W, strain paf1, stronger effect = lower value 0.993 | S. cerevisiae deletion strains, locus YCL011C, strain gbp2, stronger effect = lower value 0.988 | S. cerevisiae deletion strains, locus YCL016C, strain dcc1, stronger effect = lower value 1 | S. cerevisiae deletion strains, locus YCL061C, strain MRC1 (second series), stronger effect = lower value 0.997 | [2] 0.993 | S. cerevisiae deletion strains, locus YCL069W, strain vba3, stronger effect = lower value 0.992 | S. cerevisiae deletion strains, locus YCR088W, strain abp1, stronger effect = lower value 0.992 | S. cerevisiae deletion strains, locus YDL005C, strain med2, stronger effect = lower value 0.984 | S. cerevisiae deletion strains, locus YDL040C, strain nat1, stronger effect = lower value 0.994 | S. cerevisiae deletion strains, locus YDR001C, strain nth1, stronger effect = lower value 0.99 | S. cerevisiae deletion strains, locus YDR069C, strain doa4, stronger effect = lower value 1.01 | S. cerevisiae deletion strains, locus YDR137W, strain rgp1, stronger effect = lower value 0.973 | [3] 1.01 | S. cerevisiae deletion strains, locus YDR159W, strain sac3, stronger effect = lower value 1.02 | S. cerevisiae deletion strains, locus YDR195W, strain ref2 0.994 | S. cerevisiae deletion strains, locus YDR297W, strain sur2, stronger effect = lower value 0.993 | S. cerevisiae deletion strains, locus YDR334W, strain swr1, stronger effect = lower value 0.987 | S. cerevisiae deletion strains, locus YDR335W, strain msn5, stronger effect = lower value 0.99 | S. cerevisiae deletion strains, locus YDR363W, strain ESC2, stronger effect = lower value 0.992 | S. cerevisiae deletion strains, locus YDR392W, strain spt3, stronger effect = lower value 0.976 | S. cerevisiae deletion strains, locus YEL003W, strain gim4, stronger effect = lower value 0.994 | S. cerevisiae deletion strains, locus YEL037C, strain rad23, stronger effect = lower value 0.99 | S. cerevisiae deletion strains, locus YEL061C, strain CIN8 (second series), stronger effect = lower value 0.99 | S. cerevisiae deletion strains, locus YER002W, strain NOP16, stronger effect = lower value 0.979 | S. cerevisiae deletion strains, locus YER015W, strain faa2, stronger effect = lower value 0.996 | S. cerevisiae deletion strains, locus YER016W, strain bim1, stronger effect = lower value 0.996 | S. cerevisiae deletion strains, locus YER111C, strain swi4, stronger effect = lower value 0.983 | S. cerevisiae deletion strains, locus YER155C, strain BEM2 (second series), stronger effect = lower value 1.01 | S. cerevisiae deletion strains, locus YFR010W, strain ubp6, stronger effect = lower value 0.999 | S. cerevisiae deletion strains, locus YGL167C, strain pmr1, stronger effect = lower value 1 | S. cerevisiae deletion strains, locus YGL173C, strain kem1, stronger effect = lower value 1 | S. cerevisiae deletion strains, locus YGL227W, strain vid30, stronger effect = lower value 0.984 | S. cerevisiae deletion strains, locus YGL240W, strain doc1, stronger effect = lower value 1.01 | S. cerevisiae deletion strains, locus YGL253W, strain hxk2, stronger effect = lower value 1 | [4] 0.955 | S. cerevisiae deletion strains, locus YHR013C, strain ard1, stronger effect = lower value 0.979 | S. cerevisiae deletion strains, locus YHR027C, strain rpn1, stronger effect = lower value 0.99 | [5] 0.981 | [6] 0.98 | S. cerevisiae deletion strains, locus YHR142W, strain chs7, stronger effect = lower value 0.979 | S. cerevisiae deletion strains, locus YJL092W, strain hpr5, stronger effect = lower value 1 | S. cerevisiae deletion strains, locus YJL095W, strain BCK1 (second series), stronger effect = lower value 0.995 | [7] 0.983 | S. cerevisiae deletion strains, locus YJL115W, strain asf1, stronger effect = lower value 0.996 | S. cerevisiae deletion strains, locus YJL129C, strain trk1, stronger effect = lower value 0.986 | S. cerevisiae deletion strains, locus YJL154C, strain vps35, stronger effect = lower value 0.993 | S. cerevisiae deletion strains, locus YJL164C, strain tpk1, stronger effect = lower value 0.996 | S. cerevisiae deletion strains, locus YJL166W, strain qcr8, stronger effect = lower value 1 | [8] 0.994 | [9] 0.9 | [10] 1 | S. cerevisiae deletion strains, locus YKL160W, strain elf1, stronger effect = lower value 0.997 | S. cerevisiae deletion strains, locus YKR026C, strain gcn3, stronger effect = lower value 0.986 | S. cerevisiae deletion strains, locus YKR091W, strain srl3, stronger effect = lower value 0.988 | S. cerevisiae deletion strains, locus YLL001W, strain dnm1, stronger effect = lower value 0.993 | S. cerevisiae deletion strains, locus YLL026W, stronger effect = lower value 0.993 | S. cerevisiae deletion strains, locus YLL041C, strain sdh2, stronger effect = lower value 0.988 | S. cerevisiae deletion strains, locus YLR027C, strain aat2, stronger effect = lower value 0.993 | [11] 0.99 | S. cerevisiae deletion strains, locus YLR221C, strain rsa3, stronger effect = lower value 0.986 | S. cerevisiae deletion strains, locus YLR258W, strain gsy2, stronger effect = lower value 1 | S. cerevisiae deletion strains, locus YLR262C, strain YPT6 (second series), stronger effect = lower value 0.998 | S. cerevisiae deletion strains, locus YLR320W, strain mms22, stronger effect = lower value 0.99 | S. cerevisiae deletion strains, locus YLR342W, strain FKS1, stronger effect = lower value 0.993 | S. cerevisiae deletion strains, locus YLR357W, strain rsc2, stronger effect = lower value 1 | S. cerevisiae deletion strains, locus YLR370C, strain arc18, stronger effect = lower value 0.99 | S. cerevisiae deletion strains, locus YLR384C, strain iki3, stronger effect = lower value 1.01 | S. cerevisiae deletion strains, locus YML120C, strain ndi1, stronger effect = lower value 0.983 | S. cerevisiae deletion strains, locus YMR058W, strain fet3, stronger effect = lower value 0.999 | S. cerevisiae deletion strains, locus YMR125W, strain sto1, stronger effect = lower value 0.99 | S. cerevisiae deletion strains, locus YMR129W, stronger effect = lower value 0.959 | S. cerevisiae deletion strains, locus YMR205C, strain PFK2, stronger effect = lower value 1.02 | S. cerevisiae deletion strains, locus YMR231W, strain pep5, stronger effect = lower value 0.997 | [12] 1.01 | S. cerevisiae deletion strains, locus YNL071W, strain lat1, stronger effect = lower value 0.982 | [13] 0.991 | S. cerevisiae deletion strains, locus YNL175C, strain NOP13, stronger effect = lower value 0.97 | [14] 0.929 | S. cerevisiae deletion strains, locus YNL197C, strain WHI3, stronger effect = lower value 0.94 | S. cerevisiae deletion strains, locus YNL209W, strain ssb2, stronger effect = lower value 0.991 | S. cerevisiae deletion strains, locus YNL224C, strain SQS1, stronger effect = lower value 0.986 | S. cerevisiae deletion strains, locus YNL248C, strain rpa49, stronger effect = lower value 0.991 | S. cerevisiae deletion strains, locus YNL322C, strain KRE1 (second series), stronger effect = lower value 0.998 | S. cerevisiae deletion strains, locus YNR049C, strain mso1, stronger effect = lower value 0.994 | S. cerevisiae deletion strains, locus YOR001W, strain rrp6, stronger effect = lower value 0.974 | S. cerevisiae deletion strains, locus YOR070C, strain gyp1, stronger effect = lower value 0.99 | S. cerevisiae deletion strains, locus YOR080W, strain dia2, stronger effect = lower value 0.99 | S. cerevisiae deletion strains, locus YOR083W, strain WHI5 (second series), stronger effect = lower value 0.95 | S. cerevisiae deletion strains, locus YOR083W, strain WHI5, stronger effect = lower value 1 | S. cerevisiae deletion strains, locus YOR106W, strain vam3, stronger effect = lower value 1.01 | [15] 0.988 | S. cerevisiae deletion strains, locus YOR265W, strain rbl2, stronger effect = lower value 0.989 | S. cerevisiae deletion strains, locus YOR270C, strain vph1, stronger effect = lower value 0.99 | S. cerevisiae deletion strains, locus YOR290C, strain snf2, stronger effect = lower value 0.949 | S. cerevisiae deletion strains, locus YPL051W, strain arl3, stronger effect = lower value 0.992 | [16] 0.999 | S. cerevisiae deletion strains, locus YPL078C, strain atp4, stronger effect = lower value 0.994 | S. cerevisiae deletion strains, locus YPL106C, strain sse1, stronger effect = lower value 0.991 | S. cerevisiae deletion strains, locus YPL240C, strain hsp82, stronger effect = lower value 0.998 | [17] 0.998 | [18] 0.988

CCSCCC(N)C(=O)O (configuration not stated)
inactive: [5] 1.06 | [6] 1.05 | [7] 1.04 | [9] 1.01 | [11] 1.04 | [14] 1.02 | [15] 1.03 | [18] 1.05

COc1ccc(CNc2ccccc2-c2nc3ccccc3[nH]2)cc1
inactive: [1] 0.967 | S. cerevisiae deletion strains, locus YBR229C, strain ROT2, stronger effect = lower value 0.944 | [2] 0.941 | S. cerevisiae deletion strains, locus YDL101C, strain DUN1, stronger effect = lower value 0.937 | [3] 0.934 | S. cerevisiae deletion strains, locus YGR078C, strain PAC10, stronger effect = lower value 0.952 | [4] 0.95 | S. cerevisiae deletion strains, locus YHR087W, strain rtc3, stronger effect = lower value 0.92 | [8] 0.978 | S. cerevisiae deletion strains, locus YJR043C, strain POL32, stronger effect = lower value 0.957 | [10] 0.937 | S. cerevisiae deletion strains, locus YLR058C, strain SHM2 (second series), stronger effect = lower value 0.956 | S. cerevisiae deletion strains, locus YML094W, strain GIM5, stronger effect = lower value 0.882 | S. cerevisiae deletion strains, locus YMR219W, strain ESC1, stronger effect = lower value 0.983 | S. cerevisiae deletion strains, locus YMR263W, strain SAP30, stronger effect = lower value 0.948 | [13] 0.917 | S. cerevisiae deletion strains, locus YNL153C, strain GIM3, stronger effect = lower value 0.959 | S. cerevisiae deletion strains, locus YNL322C, strain KRE1, stronger effect = lower value 0.978 | [16] 0.797
active: S. cerevisiae deletion strains, locus YDL134C, strain PPH21, stronger effect = lower value 0.87 | S. cerevisiae deletion strains, locus YEL061C, strain CIN8, stronger effect = lower value 0.861 | [5] 0.431 | S. cerevisiae deletion strains, locus YKL190W, strain CNB1, stronger effect = lower value 0.881 | S. cerevisiae deletion strains, locus YLR039C, strain RIC1, stronger effect = lower value 0.529 | S. cerevisiae deletion strains, locus YLR085C, strain ARP6, stronger effect = lower value 0.514 | S. cerevisiae deletion strains, locus YLR262C, strain YPT6, stronger effect = lower value 0.648 | [12] 0.52 | S. cerevisiae deletion strains, locus YNL298W, strain CLA4 (second series), stronger effect = lower value 0.789 | S. cerevisiae deletion strains, locus YNR030W, strain Alg12, stronger effect = lower value 0.867 | S. cerevisiae deletion strains, locus YOL006C, strain TOP1, stronger effect = lower value 0.57 | [17] 0.818 | S. cerevisiae deletion strains, locus YPR135W, strain CTF4, stronger effect = lower value 0.498 | S. cerevisiae strains, strain wild type, stronger effect = lower value 0.881
